The list is not random: actives were taken first. Their share in the collection is about 6.5%.
HepG2 tox = qHTS for Inhibitors of TGF-b: Cytotox Counterscreen | 410,000 tested, 0.76% active | AID 588856, 2011 | HepG2 CAGA-GFP viability, ATP luminescence, 18 h | Potency, µM (top dose mostly 46.1 µM), without a hit: at the highest dose activity change, negative = cytotoxicity, most hits filed as cytotoxic; note: potency is the fitted concentration of half-maximal effect
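HepG2 CAGA-GFP cells (1000/well, DMEM with 1% FBS) received compound, then TGF-beta at 500 pg/mL final, and were incubated 18 hours at 37 degrees C. Viability was read by CellTiter-Glo luminescence. Media-only wells were set as complete cell-killing and DMSO as no toxicity.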
IL-1B inflam inh = qHTS for Inhibitors of Inflammasome Signaling: IL-1-beta AlphaLISA Primary Screen | THP-1 LPS/ATP IL-1B secretion, AlphaLISA, 16 h; stronger effect = lower value | activity change, % at 57.5 µM | 360,000 tested, 4.7% active; in the data active = activity change below about -50%; inconclusive = mostly about -30% to -49%; note: % is set by controls: 0 for no effect and ±100 for the full control effect
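THP-1 cells pretreated 1 hr with compounds (up to 57.5 uM final), then stimulated with LPS (250 ng/mL final) plus ATP (1.25 mM final); secreted IL-1B measured by AlphaLISA after 16 hr, decreased signal indicating inhibition.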
TGFb SMAD3 inh = qHTS for Inhibitors of TGF-b. HepG2 CAGA-GFP TGF-b/SMAD3 reporter, GFP fluorescence, 18 h; TGF-beta stimulated, 500 pg/mL final. Potency, µM (top dose mostly 46.1 µM), for the others: at the top dose activity, negative = inhibition, hits mostly inhibitors. 410,000 tested, 1.2% active. AID 588855, 2011; note: potency is the fitted concentration of half-maximal effect; % is set by controls: 0 for no effect and ±100 for the full control effect; nearly all actives have a fitted effect of over 65% in size
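Inhibition was scored as loss of TGF-beta-induced (500 pg/mL final, 18 hours, 37 degrees C) GFP in HEPG2 cells carrying a CAGA-GFP reporter, in DMEM with 1% FBS. Well GFP was summed per cell; Activity was normalised to unstimulated and stimulated DMSO wells, then concentration-response fitting.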
Giardia killer = Small Molecules that selectively kill Giardia lamblia: qHTS. Giardia lamblia trophozoite viability. activity change, % at 7.66 µM, hits read low. 340,000 tested, 0.15% active; in the data active = activity change below about -80%; inconclusive = between about -30% and that limit;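 note: parasites exposed to compound for two days anaerobically before the ATP read; % is set by controls: 0 for no effect and ±100 for the full control effect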
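Giardia lamblia trophozoites (100 cells/well) were incubated with compounds for 48 h at 37 deg C under anaerobic conditions. Viability was read as ATP content by one-step luminescence after 15-30 min at room temperature.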
HT1080NT lethal = qHTS for induction of synthetic lethality in tumor cells producing 2HG: qHTS for the HT-1080-NT fibrosarcoma cell line; HT-1080-NT fibrosarcoma viability, CellTiter-Glo ATP luminescence, 48 h; Potency, µM (highest dose often 46.1 µM), for the others: at the top dose activity, negative = less viability, hits mostly cytotoxic; 360,000 tested, 1.6% active;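 note: NT is the 2HG producing partner of a matched IDH1 knockdown line; potency is the fitted concentration of half-maximal effect; 0% = DMSO-treated cells and -100% = media-only wells without cells; nearly all actives have a fitted effect of over 55% in size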
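Fibrosarcoma NT cells, 750 per well in 5% FBS RPMI, were exposed to compound for 48 hours. Viability: CellTiter-Glo luminescence.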
HT1080 IDH1KD tx = qHTS for induction of synthetic lethality in tumor cells producing 2HG: qHTS for the HT-1080-IDH1KD cell line. HT-1080 IDH1 knockdown viability, ATP luminescence, 48 h. Potency, µM (doses to about 46.1 µM), inactives show top-dose activity, negative = toxicity, most hits filed as cytotoxic. 360,000 tested, 2% active;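 note: potency is the fitted concentration of half-maximal effect; 0% = DMSO wells and -100% = cell-free medium wells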
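IDH1KD HT-1080 cells, 750/well, RPMI + 5% FBS; compound pinned after 2 h settling; 48 h, 37 °C; CellTiter-Glo luminescence; % activity normalised to DMSO and no-cell wells; curves fitted, classed by r2 and efficacy.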
* hit, by the source's call; i = inactive; ? = inconclusive; · = no result given; [ ] = dose if it differs, or a comment. Unless noted, calls come from the whole dose curve; as a rule, active = well fitted curve in the direction sought with a large enough effect; inconclusive = small, poorly fitted or top-dose-only effect, or another doubt; inactive = no such curve, though single readings can be large; an effect the other way counts as inactive or inconclusive.

SMILES	HepG2 tox	IL-1B inflam inh	TGFb SMAD3 inh	Giardia killer	HT1080NT lethal	HT1080 IDH1KD tx
O=C(NCCCN1CCN(CCCNC(=O)c2cccc(Cl)c2)CC1)c1cccc(Cl)c1	4%	-57*	-11%	15	-1%	1%
COc1ccc(C(=O)NCCCSC)cc1OC1CCN(C(C)C)CC1	3%	7	-3%	-15	6%	10%
O=C(Nc1ncc(Cc2ccc(Cl)cc2Cl)s1)c1ccc([N+](=O)[O-])cc1	14%	-10	14%	1	-6%	-1%
Cc1cccc2c1-c1sc(C(=O)Nc3ccccc3N3CCN(C)CC3)cc1CO2	16µM*	-93*	?	6	?	-30%
NS(=O)(=O)c1ccc(CCNC(=O)CNCCc2ccccc2)cc1	-16%	10	-12%	10	1%	9%
CCCCCCCCCCCCCCCC[N+](C)(C)Cc1ccc(F)cc1	-122%	-74*	?	-7	3%	-23%
COc1cc2c3nnc(-c4ccc(F)cc4)c-3cn(Cc3ccccc3)c2cc1OC	-112%	-95*	71%	-28	-4%	?
Cc1ccc(-n2cc(CN(C)CCc3cn[nH]c3)c(-c3cccc(C)c3)n2)cc1	14%	-19	-1%	16	10%	15%
CC1=C(C(=O)OC2CCCCC2)C(c2ccc(O)cc2)NC(=O)N1 (stereo not drawn)	-2%	-6	-4%	-11	-1%	0%
Cc1cc(-n2c(C)cc(C(=O)CN3C(=O)C(=O)N(C)C3=O)c2C)no1	-10%	0	16%	1	12%	-2%
CC(=O)Nc1cccc(Oc2ncnc3scc(-c4ccccc4)c23)c1	-13%	-53*	?	2	-29%	-16%
O=C1NC2c3ccccc3CC2O1 (stereo not drawn)	-2%	27	0%	-4	13%	11%
CN(C)c1ccc(/C=N/N=C2/NC(=O)/C(=C/c3ccc([N+](=O)[O-])cc3)S2)cc1	-22%	9	-10%	-93*	-2%	3%
CC(C(=O)NCCS(=O)(=O)c1ccc(Cl)cc1)S(=O)(=O)c1ccc(Cl)cc1 (stereo not drawn)	8%	-20	40%	13	3%	-2%
COc1ccc(OC)c(NC(=O)N2c3ccccc3Sc3ccccc32)c1	-15%	·	?	·	·	·
Cc1ccc(C(=O)N(C)c2ccc(OCC(=O)N3c4ccc(C)cc4C4CN(C)CCC43)cc2)cc1 (stereo not drawn)	-21%	-60*	-14%	7	-3%	-13%
COC(=O)[C@@]1(Cc2ccc(F)cc2)[C@H]2c3cc(C(=O)N(C)C)n(CCF)c3C[C@H]2CN1C(=O)c1ccccc1	·	-27	·	·	-30%	?
C(=C\c1ccco1)/c1ccc2ccccc2n1	i	-22	?	-28	?	10µM*
O=C1NC[C@H](Cc2ccccc2)N(C[C@H]2CCCN2C[C@H](Cc2ccccc2)N2C[C@H](Cc3ccc(O)cc3)N(CCc3ccccc3)C(=O)C2=O)C1=O	-12%	-52*	-9%	-17	-23%	?
Cc1cccc(N/N=C/c2ccncc2)c1	-23%	-5	-9%	-15	?	?
O=C(O)Cc1ccc(NC(=O)c2ccc(NC(=O)c3ccco3)cc2)cc1	-18%	12	-2%	-4	5%	10%
CCCC(=O)OCCNc1cc(Sc2nccn2C)c2nonc2c1[N+](=O)[O-]	-98%	-101*	16µM*	0	?	15µM*
O=C1CCCCC1Nc1ccc2ccccc2c1 (stereo not drawn)	-3%	-64*	-4%	-5	0%	-15%
NC(N)=NN=C1c2ccccc2-c2ccccc21	-15%	-64*	-13%	-12	-18%	-14%
NC(Cc1ccc(C(F)(F)F)cc1)c1csc(NC(=O)Nc2ccccc2)n1 (stereo not drawn)	16µM*	0	?	·	?	16µM*
SMILES	HepG2 tox	IL-1B inflam inh	TGFb SMAD3 inh	Giardia killer	HT1080NT lethal	HT1080 IDH1KD tx
CC1=C(C#N)C(C)(C)C(C#N)=C(C)N1	1.1µM*	5	-1%	·	-4%	0%
O=C1Nc2ccc(Cl)cc2/C1=C/C1CC=CCC1 (stereo not drawn)	-13%	-90*	?	9	?	?
O=[N+]([O-])c1ccc(C=Nc2ccccc2)cc1	-31%	-21	3%	·	-21%	3%
COc1cc(/C=C2\CC/C(=C\c3ccc(OCCO)c(OC)c3)C2=O)ccc1OCCO	2%	-77*	0%	7	-25%	-13%
Nc1ccc2c(c1)N1CCN=C1S2	-6%	-2	4%	1	-2%	-9%
CCCCCCc1cc2cc(S(=O)(=O)c3ccc(Cl)cc3)c(=O)oc2cc1O	-59%	-7	11µM*	-2	0%	2%
Cc1ccc(NC2=NC3(CCCC3)N=C(N)N2)c(C)c1	-1%	-3	8%	-7	18µM*	16µM*
O=C(NCc1ccc(Cl)cc1)c1ccc(CNS(=O)(=O)c2ccc(F)cc2)cc1	4%	·	-2%	·	·	·
COc1ccc(C(C#N)=C2C=CC(=NO)C=C2)cc1	i	-101*	?	4	15µM*	10µM*
Cc1ccc(NC(=S)NCCc2ccccc2)c(C)c1	-30%	-23	-7%	-2	14%	5%
COc1ccc(C(=O)Nc2cccc(/C=C/c3nc4ccccc4c(=O)[nH]3)c2)cc1	-76%	-27	?	3	?	?
COCCc1ncc(CN2CCCC(C(=O)Nc3cccc(-c4cccc(C)c4)c3)C2)cn1 (stereo not drawn)	-29%	?	-15%	0	?	?
CC(C(=O)Nc1ccccc1C(F)(F)F)n1nnc2sc3c(c2c1=O)CCCC3 (stereo not drawn)	-15%	·	-30%	·	·	·
O=S(OCCN1CCCC1)C(c1ccccc1)c1ccccc1 (stereo not drawn)	1%	-90*	-1%	9	-23%	?
COc1ccccc1CNc1nc(Nc2ccccc2OC)c2sccc2n1	-30%	7	-9%	·	17%	5%
Cc1ccc(S(=O)(=O)N2CC3CCCN3c3ccc(C(F)(F)F)cc32)cc1 (stereo not drawn)	-12%	-20	3%	14	0%	-16%
O=C(CSc1ncn(-c2ccccc2)n1)c1cccs1	4%	-52*	2%	-5	12%	15%
COc1ccccc1C(=O)Nc1nnc(-c2ccc3c(c2)CCCC3)o1	-56%	-63*	?	-21	-17%	-16%
